From PubChem BioAssay
The sample as a whole holds a higher share of hits than the screen did.
IMPase Li inh = cell-permeable IMPase inhibitors with lithium potentiation; Potency, µM (titrated, usually from 59.4 µM), most hits filed as inhibitors; CHO-M1 cells, IP1 TR-FRET (IP-One), carbachol + lithium; 210,000 compounds, 0.35% hits;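 note: IP1 builds up when IMPase is blocked and the TR-FRET signal falls; nearly all actives have a fitted effect of over 50% in size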
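CHO-M1, 2000 cells/well, 16–30 h culture; cpd + low Li+, 30 min 37C; lysis with d2-IP1/Eu-anti-IP1 Ab, 10 min RT; TR-FRET 665/620 ratio and 620 channel; AC50 via Hill.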
IMPase inh = cell-permeable inhibitors of inositol monophosphatase (IMPase); P97697; CHO-M1 cells, IP1 accumulation, HTRF TR-FRET ratio; inhibition (IP1 accumulation), % at 46.1 µM; 120,000 tested, under 10 active; active = well fitted curve in the direction sought with a large enough effect in the signal ratio, not every such curve was filed as active; inconclusive = small, poorly fitted or top-dose-only effect, or a change in a side signal; inactive = no such curve, though single readings can be large or run the other way; the % refers to the signal ratio;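 note: cells stimulated with carbachol in lithium chloride buffer; higher means more IMPase inhibition seen as more IP1 and lower FRET ratio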
Target sequence (P97697 whole entry, looked up): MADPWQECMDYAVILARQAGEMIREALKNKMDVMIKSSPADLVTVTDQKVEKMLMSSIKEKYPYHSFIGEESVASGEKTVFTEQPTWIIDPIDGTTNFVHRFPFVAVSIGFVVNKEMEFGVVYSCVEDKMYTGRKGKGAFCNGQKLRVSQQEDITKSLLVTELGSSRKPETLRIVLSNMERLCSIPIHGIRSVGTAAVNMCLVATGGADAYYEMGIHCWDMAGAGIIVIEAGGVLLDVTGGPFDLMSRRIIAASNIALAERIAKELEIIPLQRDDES
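The IP-One HTRF competitive assay in carbachol-stimulated CHO-M1 cells quantifies cellular IP1. Compounds spanned up to 46 uM final, and activity is expressed as AC50 from concentration-response fits of the ratio and donor data.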
NPSR antagonist = antagonists of human neuropeptide S receptor cAMP signaling | Potency, µM (titrated, usually from 38.3 µM), usual class: inhibitors | AID 1461 | CHO-NPSR cells, cAMP TR-FRET, antagonist mode | 220,000 compounds, 1% hits; note: nearly all actives have a fitted effect of over 50% in size
Target sequence (Q6W5P4 whole entry, looked up): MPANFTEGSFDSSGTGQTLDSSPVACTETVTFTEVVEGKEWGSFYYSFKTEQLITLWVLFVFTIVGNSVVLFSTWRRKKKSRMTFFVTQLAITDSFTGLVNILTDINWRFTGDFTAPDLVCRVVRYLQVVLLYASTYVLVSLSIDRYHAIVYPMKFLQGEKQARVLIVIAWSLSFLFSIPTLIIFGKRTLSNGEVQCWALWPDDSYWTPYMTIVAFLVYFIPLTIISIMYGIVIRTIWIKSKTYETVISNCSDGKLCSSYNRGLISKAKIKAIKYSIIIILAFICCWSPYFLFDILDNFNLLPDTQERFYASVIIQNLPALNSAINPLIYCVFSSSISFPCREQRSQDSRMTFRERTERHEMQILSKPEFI
A number is an active result; i = inactive; ? = inconclusive; nt = no result shown; [ ] = another dose, or the depositor's remark. Unless noted, calls come from the whole dose curve; as a rule, active = well fitted curve in the direction sought with a large enough effect; inconclusive = small, poorly fitted or top-dose-only effect, or another doubt; inactive = no such curve, though single readings can be large; an effect the other way counts as inactive or inconclusive.

SMILES | IMPase Li inh | IMPase inh | NPSR antagonist
CCNc1ncc2nc(-c3ccc(OC)cc3)c(=O)n(CCC#N)c2n1 | i | nt | nt
COc1ccc(C(=O)N2CCC3(CC2)CN(Cc2ccc(C#N)cc2)C3)cc1 | i | nt | nt
Cc1noc(C)c1CSc1nc2ccccc2c(=O)n1-c1ccc(Cl)cc1 | i | i | 10µM
O=C(O)CCCCn1c(SCc2cc(=O)n3cc(Cl)ccc3n2)nc2ccsc2c1=O | i | nt | i
Cc1cccc(CN2C(=O)N/C(=C/c3ccc(C)s3)C2=O)c1 | i | i | i
Cc1cc(OCC(=O)Nc2ccc(-c3nc4cc(Cl)ccc4o3)cc2)cc(C)c1Cl | nt | i | nt
CCNc1ncc2nc(-c3ccc(OC)cc3)c(=O)n(CCc3ccccc3)c2n1 | 11.2µM | nt | nt
Cc1ccc(-n2c(SCC(=O)Nc3cc(C)on3)nc3ccccc3c2=O)cc1 | i | i | i
CC(=O)N(c1ccccc1C)C1CCCC1 | i | nt | i
CC1CN(c2oc(-c3cccs3)nc2C#N)CC(C)O1 (centres undefined) | i | i | i
CCNc1ncc2nc(-c3cc(F)cc(F)c3)c(=O)n(CCc3ccccc3)c2n1 | i | nt | nt
CCCc1sc(N/N=C/c2ccccn2)nc1-c1ccc(F)cc1 | i | ? | 10µM
COC(=O)CSc1nc(N)c2c3c(sc2n1)CCCC3 | nt | i | i
Cc1cc(C)nc(NC(=NCCc2c[nH]c3ccccc23)NC(=O)Nc2ccc(Cl)cc2)n1 | i | i | 13µM
O=C(O)c1ccc(Cn2c(SCc3cc(=O)n4cc(Br)ccc4n3)nc3ccsc3c2=O)cc1 | ? | nt | 10µM
Cc1ccc2nc(-c3ccc(SCC(=O)Nc4ccc5c(c4)OCCO5)nc3)[nH]c2c1 | i | nt | i
O=C1CC(Sc2nnc(-c3ccccc3O)o2)C(=O)N1c1ccccc1 (centres undefined) | i | i | ?
COc1ccccc1OCCCCn1c(-c2ccc(Cl)cc2)nc2ccccc2c1=O | nt | i | nt
COC(=O)[C@@H]1[C@@H](C)N(CCc2cc(OC)c(OC)c(OC)c2)C(=O)N[C@H]1c1ccccc1 | i | nt | nt
CC(C)c1nc(SCC(=O)Nc2nc3c(s2)CCCC3)c2ccccc2n1 | i | i[1.84 µM] | i
C/C(=N\NC(=S)NC1CCCCC1)c1c(F)cccc1F | i | nt | 1µM
N#Cc1nc(-c2cccs2)oc1N1CCOCC1 | 11µM | i | i
Cc1noc(C(=O)Nc2ccc3c(c2)OCO3)c1Cl | i | i | i
Cc1cc(C)nc(NC(N)=NCCc2c[nH]c3ccccc23)n1 | i | nt | i
COc1cccc(-c2nc(NCC3CCCO3)c3ccccc3n2)c1O (centres undefined) | 14µM | i | ?
SMILES | IMPase Li inh | IMPase inh | NPSR antagonist
N=C1SCC(=O)N1c1ncc(Cc2cccc(Cl)c2)s1 | i | nt | i
CCCc1nc2sc3c(=O)[nH]cnc3c2c2c1CCCC2 | nt | nt | i
NC(=O)C1=CN(C2OC(COP(=O)(O)OP(=O)(O)OC[C@H]3O[C@@H](n4cnc5c(N)ncnc54)[C@H](OP(=O)(O)O)[C@H]3O)C(O)C2O)C=CC1 (some centres undefined) | i | nt | i
COCCN1C(=O)C(=O)/C(=C(/O)c2ccc(C)cc2)C1c1ccccn1 (centres undefined) | i | nt | i
COc1ccc(/C=C/C(=O)NC2=NCCS2)cc1OC | i | nt | i
COc1ccc(Oc2ncc3nc(-c4ccc(Cl)cc4)c(=O)n(CCC#N)c3n2)cc1 | i | nt | nt
CNc1ccc(O)cc1 | i | nt | nt
Cc1ccc(NC(=S)c2nc3ccccc3[nH]2)c(C)c1 | i | nt | i
CCc1cc2c(=O)c(-c3ccc4c(c3)OCCO4)coc2c(CN2CCCCC2C)c1O (centres undefined) | i | nt | 10µM
COC(=O)c1ccc(/C=N/Nc2nc(C)c(C)s2)cc1 | nt | nt | i
CC(C)Cc1nc2sc3c(=O)[nH]cnc3c2c2c1CCC2 | 10µM | nt | i
O=C1ON=C(c2cccc([N+](=O)[O-])c2)/C1=C/c1ccc(O)cc1 | i | nt | 10µM
COc1ncc2nc(-c3ccccc3)c(=O)n(C3CC3)c2n1 | i | nt | nt
COc1cccc(Cn2c(=O)cnc3cnc(Oc4cccc(Cl)c4)nc32)c1 | i | nt | nt
Cc1cc(C)cc(-n2c3nc4ccccc4nc3c3c(=O)n(Cc4ccco4)cnc32)c1 | i | i | 10µM
O=C(NNS(=O)(=O)c1ccccc1[N+](=O)[O-])c1cccc([N+](=O)[O-])c1 | i | nt | i
CC(=O)c1ccccc1OC(=O)COc1ccc(Cl)cc1C | i | nt | i
COc1ccc(-c2nc3cnc(OC)nc3n(C3CC3)c2=O)cc1 | 12.6µM | nt | nt
O=S(=O)(C[C@H](O)C(Cl)(Cl)Cl)NNc1ccccc1 | i | nt | nt
CCOC(=O)c1c(-c2ccc(C)cc2)csc1NC(=S)NC(=O)c1ccccc1 | i | i[1.84 µM] | i
CCCOc1ccc(C(=O)Nc2nc(C)c(Cc3ccc4c(c3)OCO4)s2)cc1 | 10µM | nt | ?
Cc1cccc(/C=C(\c2nc3ccccc3[nH]2)S(=O)(=O)c2ccccc2)c1 | i | i | 7.94µM
O=C(c1csnn1)N1CCC2(CC1)CCN(c1ccccc1)CC2 | i | nt | nt
COc1ccc(-c2nc3cnc(Oc4cccc(Cl)c4)nc3n(CCC#N)c2=O)cc1 | 5.01µM | nt | nt
CC(=O)c1cc2c(O)c(O)ccc2o1 | nt | i | i
SMILES | IMPase Li inh | IMPase inh | NPSR antagonist
CCCCCOC(=O)CSc1nc2sc3c(c2c(=O)n1-c1ccccc1)CC(C)(CC)OC3 (centres undefined) | nt | i | nt
CCOc1ccc(/C(O)=C2/C(=O)C(=O)N(CCOCCO)C2c2ccc(F)cc2)cc1 (centres undefined) | 11µM | ? | i
COc1cccc(-c2cc3nc(-c4ccccc4)cc(N4CCC5(CC4)OCCO5)n3n2)c1 | 11µM | i | i
CC(=O)Nc1ccc(NC2=C(Cl)C(=O)c3ccccc3C2=O)cc1 | i | nt | 10µM
O=C(Cn1cc(C(=O)c2ccco2)c2ccccc21)Nc1ccccc1C(F)(F)F | nt | i | nt
Cc1ccc(NC(c2nnc(-c3ccccc3)o2)c2ccccc2F)c(Cl)c1 (centres undefined) | nt | i | nt
Cc1cc(/C=N/n2cnnc2)c(C)n1-c1ccc(OCc2ccccc2F)cc1 | i | i | ?
C=CCN1C(=O)/C(=C2/Sc3ccc(OC)cc3N2C)SC1=Nc1ccccc1 | ? | nt | i
CCOc1ccc(-n2nc3ccc(NC(=O)c4ccc5c(c4)OCCO5)cc3n2)cc1 | i | i | 10µM
Cc1nnc(S(=O)(=O)c2ccc(N=Nc3c(N)nc(N)nc3N)cc2)s1 | i | nt | nt
CCNc1ncc2nc(-c3ccc(F)cc3)c(=O)n(CCC#N)c2n1 | 10µM | nt | nt
Cc1ccc2c(Cl)c(C(=O)Nc3ccc4c(c3)OCO4)sc2c1 | ? | nt | 6.3µM
COCCCN1C(=O)CS/C1=N\S(=O)(=O)c1ccccc1 | nt | nt | i
O=C(O)c1ccc(-c2cccc([N+](=O)[O-])c2)o1 | nt | nt | i
COc1cc(SC#N)ccc1N=Cc1c(C)[nH]n(-c2ccc(Cl)cc2)c1=O | i | i | ?
